Sampled rows, rich in hits. Any-hit rate of the full collection: about 6.2%.
KinaseGlo FLuc = counter-screen: inhibitors of Kinase-Glo firefly luciferase | Q27757 | Kinase-Glo luciferase, ATP luminescence, 8 min | Potency, µM (doses to about 38.3 µM), most hits filed as inhibitors | 200,000 tested, 0.28% active | AID 1379; note: nearly all actives have a fitted effect of over 60% in size
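Kinase-Glo luciferase light output from ATP and luciferin was measured with 10 uM ATP, within the enzyme's linear range. Buffer: 50 mM imidazole pH 7.2, 50 mM KCl, 7 mM MgCl2, 0.01% Tween 20, 0.05% BSA; luminescence read after 8 min at ambient temperature.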
RORgamma inh = blocks mouse ROR gamma transcriptional activity | P51450 | Drosophila S2 Gal4-RORgamma UAS-luciferase reporter, 20 h | Potency, µM (doses to about 53.6 µM), actives largely listed as inhibitors | 310,000 tested, 5.4% active | AID 2551; note: nearly all actives have a fitted effect of over 60% in size
Target sequence (P51450 whole entry, looked up, the tested form may be a part): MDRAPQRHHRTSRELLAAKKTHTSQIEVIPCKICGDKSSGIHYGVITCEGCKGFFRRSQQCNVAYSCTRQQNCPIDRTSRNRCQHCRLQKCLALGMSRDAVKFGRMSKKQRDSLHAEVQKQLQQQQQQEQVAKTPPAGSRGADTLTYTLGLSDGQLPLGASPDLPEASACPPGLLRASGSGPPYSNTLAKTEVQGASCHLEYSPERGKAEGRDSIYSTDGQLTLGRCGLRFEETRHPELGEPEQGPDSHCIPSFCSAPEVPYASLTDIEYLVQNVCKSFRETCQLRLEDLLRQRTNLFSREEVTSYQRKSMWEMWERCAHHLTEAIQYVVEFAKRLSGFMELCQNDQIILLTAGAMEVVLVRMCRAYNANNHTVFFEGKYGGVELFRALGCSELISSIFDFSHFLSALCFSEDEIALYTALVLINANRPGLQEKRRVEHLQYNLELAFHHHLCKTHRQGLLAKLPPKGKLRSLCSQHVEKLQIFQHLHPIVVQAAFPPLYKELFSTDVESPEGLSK
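In this cell-based reporter format, copper sulfate (700 uM final) drives Gal4–ROR gamma fusion expression from a metallothionein promoter in Drosophila Schneider cells; compounds preincubated 1 hr, reporter read after 20 hr at ambient temperature.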
Gal4-VP16 FLuc = Gal4-VP16 reporter inhibition counter-screen; Drosophila S2 Gal4-VP16 UAS-luciferase, luminescence, 20 h; Potency, µM (doses to about 53.6 µM), hits mostly inhibitors; 310,000 tested, 3.5% active;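 note: Gal4-VP16 expression switched on by copper sulfate through the metallothionein promoter; nearly all actives have a fitted effect of over 50% in size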
A number is an active result; n = inactive; u = inconclusive; x = not tested or not shown; [ ] = dose if it differs, or a comment. Calls come from the whole dose curve; as a rule, active = well fitted curve in the direction sought with a large enough effect; inconclusive = small, poorly fitted or top-dose-only effect, or another doubt; inactive = no such curve, though single readings can be large; an effect the other way counts as inactive or inconclusive.

SMILES | KinaseGlo FLuc | RORgamma inh | Gal4-VP16 FLuc
CC1=NN(C(=O)c2ccc(Cl)cc2)C(O)(c2ccccc2)C1 (configuration not stated) | x | 10µM | 13µM
Cc1nc(NCc2ccccc2)c2nc(-c3ccccc3)n(CC(C)(C)CN(C)C)c2n1 | n | 14µM | n
COC(=O)[C@@H]1C[C@@]2(O)[C@H](O)[C@H](O)[C@H](O)C[C@H]2N1Cc1ccc(N2CCN(C)CC2)cc1 | n | n | n
C=C1CCC[C@]2(C)C[C@H]3OC(=O)C(CNCC(OC)OC)[C@H]3CC12 (some centres not stated) | x | n | n
Cc1ccc(/C=N/NC(=O)CNC(=O)COc2ccccc2)cc1 | n | n | n
CCc1ccc(N2CC(C(=O)N/N=C/c3ccccc3OC)CC2=O)cc1 (configuration not stated) | x | n | n
COc1cccc(C2=Nn3c(nnc3-c3ccccc3OC)SC2)c1 | x | u | n
O=C(/C=C/c1ccc(Cl)cc1Cl)n1cccn1 | n | n | n
CCNc1ncc2nc(C)c(=O)n(CCc3ccccc3)c2n1 | x | n | n
CC(=O)Oc1ccc(C2(C)CC(C)(C)Oc3cc(OC(C)=O)ccc32)c(OC(C)=O)c1 (configuration not stated) | x | n | n
CCC(=O)NC(=S)Nc1cccc(NC(=O)c2ccc(Cl)cc2Cl)c1 | n | 2.82µM | 6.31µM
CS(=O)(=O)N1CCC(Oc2cccc(C(=O)NCCCOc3cccnc3)c2)CC1 | x | n | n
CCOC(=O)COn1c(SCC(=O)OCC)nc2ccccc2c1=O | n | n | n
CCN(CC)CCNc1cc(C)nc2c1C(=O)C(=O)C=C2N1CCCCC1 | n | 5µM | n
CC(C)CC(=O)NC(=S)Nc1ccccc1N1CCCC1 | x | 4µM | 11µM
CC1(C)N([O-])c2cc([N+](=O)[O-])ccc2[N+]1=O | x | 20µM | u
COc1ccc(/C=C/C(=O)NC(=S)N2CCN(c3ccccn3)CC2)cc1OC | n | 3.16µM | 11.2µM
Cc1nc(C(C)N(C)Cc2nc(-c3ccc4c(c3)OCO4)no2)c(C)s1 (configuration not stated) | n | 18µM | u
CCOc1ccc(-c2ccc(SCC(=O)Nc3nnc(CC)s3)nn2)cc1 | n | u | n
O=C(Nc1cccnc1)c1ccc(N2CCOCC2)c([N+](=O)[O-])c1 | x | u | n
COc1cccc(NC(=O)c2c(C)nn(-c3ccccc3)c2Cl)c1 | x | u | n
O=c1c(-c2ccccc2)nc2cncnc2n1Cc1ccccc1 | x | n | n
Cc1cc(NC(=S)Nc2ccccc2)ccc1Br | n | 10µM | u
CO[C@H]1/C=C/O[C@@]2(C)Oc3c(C)c(O)c4c(O)c(c(/C=N\N5CCN(C6CCCC6)CC5)c(O)c4c3C2=O)NC(=O)/C(C)=C\C=C\[C@H](C)[C@H](O)[C@@H](C)[C@@H](O)[C@@H](C)[C@H](OC(C)=O)[C@@H]1C | x | n | n
N/C(=N\N=C\c1ccc2c(c1)OCO2)SC1CC(=O)N(c2ccc(C(=O)O)cc2)C1=O (configuration not stated) | n | n | n
SMILES | KinaseGlo FLuc | RORgamma inh | Gal4-VP16 FLuc
CC(=O)N[C@@H](CCCNC(=N)N)C(=O)N[C@H](CC1CCCCC1)C(=O)N[C@@H]1CCC2SC[C@@H](C(=O)N[C@H](CCCNC(=N)N)C(=O)N[C@H](Cc3ccc(Cl)cc3)C(N)=O)N2C1=O (some centres not stated) | x | n | n
O=C(NC(=S)Nc1cc(C(F)(F)F)ccc1N1CCOCC1)c1ccco1 | x | 1.4µM | 11µM
O=C(/C=C/c1ccc(F)cc1)NC(=S)N1CCN(c2ccccn2)CC1 | x | 2.51µM | 20µM
CC(/C=C/c1cccc([N+](=O)[O-])c1)=N/NC(=O)c1cccnc1 | n | 3.16µM | 5.01µM
CCCCn1c(=O)c(-[n+]2ccccc2)c([O-])c2ccccc21 | n | 11.2µM | n
N#CCCn1cc(C(=O)Nc2ccc([N+](=O)[O-])cc2)c(-c2cc3ccccc3o2)n1 | n | u | n
COc1cccc(C(=O)Nc2cccc3c2ccc2cccn23)c1 | n | n | n
Cc1cnc(CN2CCc3c([nH]c4ccccc34)C2CC(C)C)[nH]1 (configuration not stated) | n | n | n
Cc1ccc(NC(=S)NC(=O)Cc2ccccc2)c(O)c1 | x | 20µM | u
CCOc1cccc2cc(C(=O)NCc3ccc(Cl)cc3)c(=N)oc12 | x | n | n
CN(CC(=O)Nc1ccc(F)cc1)CC(=O)Nc1ccc(F)c(F)c1F | n | n | n
COc1ccccc1N1CCN(C(=S)Nc2ccc(F)cc2)CC1 | x | 11µM | u
CCNc1ncc2nc(-c3cn(C)c4ccccc34)c(=O)n(C[C@H]3CCCO3)c2n1 | x | n | n
CCOc1cc2[nH]c(=S)n(CCCN3CCOCC3)c(=O)c2cc1OCC | n | n | n
COc1cc(C=Nc2cccc([N+](=O)[O-])c2C)ccc1OC(C)=O | n | n | n
COc1ccc(NC2C[C@H]3CCCC(=O)N4CC[C@@H](C2)[C@@H]34)cc1 (some centres not stated) | n | n | n
Cc1ccc(-n2cc(-c3ccccc3)[nH]c2=O)cc1F | n | n | n
CCCOc1ccc(/C=C/C(=O)Nc2ccc([N+](=O)[O-])cc2)cc1 | x | u | n
Cc1cc(C(=O)N/N=C/c2cccnc2)n[nH]1 | x | n | n
O=C(CC1CCCCC1)Nc1nc2ccccc2s1 | n | n | n
CCOc1cc(NC(=S)NCC(C)C)c(OCC)cc1NC(=O)c1cccs1 | n | 3.98µM | 8.91µM

Screening data deposited in PubChem by National Center for Advancing Translational Sciences (NCATS).
